Calls of active or inactive are those of the source. The rule behind the calls is not given here.
The compounds below were run against Mucolipin-3 (Homo sapiens) (UniProt Q8TDD5) (assay: activators of mucolipin-3 and mucolipin-2 – cell-based, patch clamp, Fura-2 profiling panel (AID 2116)). Details: HEK293 cells expressing TRPML3-YFP, TRPML3 Fura-2 Imaging; Fura-2 340/380 ratio change, at 10 µM, stronger effect = higher value.
Mucolipin-3 (Homo sapiens), sequence (Q8TDD5 whole entry, looked up): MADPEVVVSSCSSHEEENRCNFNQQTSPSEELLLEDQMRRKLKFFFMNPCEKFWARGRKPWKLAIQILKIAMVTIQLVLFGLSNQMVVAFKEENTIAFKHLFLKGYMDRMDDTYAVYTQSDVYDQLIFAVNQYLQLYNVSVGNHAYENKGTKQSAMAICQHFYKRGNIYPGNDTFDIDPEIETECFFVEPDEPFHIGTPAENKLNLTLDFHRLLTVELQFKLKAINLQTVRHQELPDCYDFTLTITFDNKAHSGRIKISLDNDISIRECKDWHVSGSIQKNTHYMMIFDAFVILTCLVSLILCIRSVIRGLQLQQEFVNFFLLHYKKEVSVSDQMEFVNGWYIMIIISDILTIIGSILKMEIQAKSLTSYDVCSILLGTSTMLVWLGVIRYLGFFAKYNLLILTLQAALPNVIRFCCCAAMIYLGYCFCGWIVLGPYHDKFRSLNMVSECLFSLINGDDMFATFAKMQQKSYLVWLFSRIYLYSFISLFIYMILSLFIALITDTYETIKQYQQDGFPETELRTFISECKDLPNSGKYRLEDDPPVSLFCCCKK

Compound	delta F ratio	outcome
O=S(=O)(Nc1ccccc1N1CCOCC1)c1ccc(Cl)s1	0.93	active; no effect on six other TRP channels
Cc1ccc(S(=O)(=O)Nc2ccccc2-c2ccccc2)cc1	0.51	active; no effect on six other TRP channels
O=S(=O)(NC1CCCCC1N1CCOCC1)c1ccc(Cl)cc1 (stereo not given)	1.38	active; no effect on six other TRP channels
O=S(=O)(Nc1ccccc1N1CCCCC1)c1ccc(Cl)s1	1	active; no effect on six other TRP channels
Cc1ccc(N2CCN(S(=O)(=O)N3CCCCC3)CC2)c(C)c1	0.99	active; no effect on six other TRP channels
